Test results: PubChem BioAssay
Activity calls are given as the source filed them.

Experiments:
[1] = binders of probe aFSTL3 on microarray, primary screen, stem cell growth factor project, biochemical, small-molecule microarray, fluorescence 635/667 (AID 1064); conditions: higher = more signal;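 note: measures binding of the biotinylated anti-FSTL3 antibody to printed compounds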
[2] = binders from COS7 lysate, DM2A8 probe, primary screen, torsin A project, cell lysate, small-molecule microarray, fluorescence 635/667 (AID 1065); conditions: higher = more signal, COS7 lysate expressing mutant human TOR1A
[3] = binders of probe aFGF2 on microarray, primary screen, stem cell growth factor project, biochemical, small-molecule microarray, fluorescence 635/667 (AID 1067); conditions: higher = more signal;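 note: measures binding of biotinylated aFGF2 protein to printed compounds on slides; z-score merges feature fluorescence and signal-to-noise across triplicate slides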
[4] = binders of probe aFGF10 on microarray, primary screen, stem cell growth factor project, biochemical, small-molecule microarray, fluorescence 635/667 (AID 1071); conditions: higher = more signal;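 note: score merges 667 nm spot intensity and signal to noise from triplicate slides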
[5] = biological target: Neurogenic locus notch homolog protein 2 (Homo sapiens) (UniProt Q04721); experiment: Notch2 binders on small-molecule microarrays, primary screen, biochemical, small-molecule microarray, 635 nm fluorescence, stem cell growth factors (AID 1073); conditions: Notch2 binding, higher = more signal
Chain of Neurogenic locus notch homolog protein 2 (Homo sapiens) (Q04721 whole entry, looked up, canonical isoform): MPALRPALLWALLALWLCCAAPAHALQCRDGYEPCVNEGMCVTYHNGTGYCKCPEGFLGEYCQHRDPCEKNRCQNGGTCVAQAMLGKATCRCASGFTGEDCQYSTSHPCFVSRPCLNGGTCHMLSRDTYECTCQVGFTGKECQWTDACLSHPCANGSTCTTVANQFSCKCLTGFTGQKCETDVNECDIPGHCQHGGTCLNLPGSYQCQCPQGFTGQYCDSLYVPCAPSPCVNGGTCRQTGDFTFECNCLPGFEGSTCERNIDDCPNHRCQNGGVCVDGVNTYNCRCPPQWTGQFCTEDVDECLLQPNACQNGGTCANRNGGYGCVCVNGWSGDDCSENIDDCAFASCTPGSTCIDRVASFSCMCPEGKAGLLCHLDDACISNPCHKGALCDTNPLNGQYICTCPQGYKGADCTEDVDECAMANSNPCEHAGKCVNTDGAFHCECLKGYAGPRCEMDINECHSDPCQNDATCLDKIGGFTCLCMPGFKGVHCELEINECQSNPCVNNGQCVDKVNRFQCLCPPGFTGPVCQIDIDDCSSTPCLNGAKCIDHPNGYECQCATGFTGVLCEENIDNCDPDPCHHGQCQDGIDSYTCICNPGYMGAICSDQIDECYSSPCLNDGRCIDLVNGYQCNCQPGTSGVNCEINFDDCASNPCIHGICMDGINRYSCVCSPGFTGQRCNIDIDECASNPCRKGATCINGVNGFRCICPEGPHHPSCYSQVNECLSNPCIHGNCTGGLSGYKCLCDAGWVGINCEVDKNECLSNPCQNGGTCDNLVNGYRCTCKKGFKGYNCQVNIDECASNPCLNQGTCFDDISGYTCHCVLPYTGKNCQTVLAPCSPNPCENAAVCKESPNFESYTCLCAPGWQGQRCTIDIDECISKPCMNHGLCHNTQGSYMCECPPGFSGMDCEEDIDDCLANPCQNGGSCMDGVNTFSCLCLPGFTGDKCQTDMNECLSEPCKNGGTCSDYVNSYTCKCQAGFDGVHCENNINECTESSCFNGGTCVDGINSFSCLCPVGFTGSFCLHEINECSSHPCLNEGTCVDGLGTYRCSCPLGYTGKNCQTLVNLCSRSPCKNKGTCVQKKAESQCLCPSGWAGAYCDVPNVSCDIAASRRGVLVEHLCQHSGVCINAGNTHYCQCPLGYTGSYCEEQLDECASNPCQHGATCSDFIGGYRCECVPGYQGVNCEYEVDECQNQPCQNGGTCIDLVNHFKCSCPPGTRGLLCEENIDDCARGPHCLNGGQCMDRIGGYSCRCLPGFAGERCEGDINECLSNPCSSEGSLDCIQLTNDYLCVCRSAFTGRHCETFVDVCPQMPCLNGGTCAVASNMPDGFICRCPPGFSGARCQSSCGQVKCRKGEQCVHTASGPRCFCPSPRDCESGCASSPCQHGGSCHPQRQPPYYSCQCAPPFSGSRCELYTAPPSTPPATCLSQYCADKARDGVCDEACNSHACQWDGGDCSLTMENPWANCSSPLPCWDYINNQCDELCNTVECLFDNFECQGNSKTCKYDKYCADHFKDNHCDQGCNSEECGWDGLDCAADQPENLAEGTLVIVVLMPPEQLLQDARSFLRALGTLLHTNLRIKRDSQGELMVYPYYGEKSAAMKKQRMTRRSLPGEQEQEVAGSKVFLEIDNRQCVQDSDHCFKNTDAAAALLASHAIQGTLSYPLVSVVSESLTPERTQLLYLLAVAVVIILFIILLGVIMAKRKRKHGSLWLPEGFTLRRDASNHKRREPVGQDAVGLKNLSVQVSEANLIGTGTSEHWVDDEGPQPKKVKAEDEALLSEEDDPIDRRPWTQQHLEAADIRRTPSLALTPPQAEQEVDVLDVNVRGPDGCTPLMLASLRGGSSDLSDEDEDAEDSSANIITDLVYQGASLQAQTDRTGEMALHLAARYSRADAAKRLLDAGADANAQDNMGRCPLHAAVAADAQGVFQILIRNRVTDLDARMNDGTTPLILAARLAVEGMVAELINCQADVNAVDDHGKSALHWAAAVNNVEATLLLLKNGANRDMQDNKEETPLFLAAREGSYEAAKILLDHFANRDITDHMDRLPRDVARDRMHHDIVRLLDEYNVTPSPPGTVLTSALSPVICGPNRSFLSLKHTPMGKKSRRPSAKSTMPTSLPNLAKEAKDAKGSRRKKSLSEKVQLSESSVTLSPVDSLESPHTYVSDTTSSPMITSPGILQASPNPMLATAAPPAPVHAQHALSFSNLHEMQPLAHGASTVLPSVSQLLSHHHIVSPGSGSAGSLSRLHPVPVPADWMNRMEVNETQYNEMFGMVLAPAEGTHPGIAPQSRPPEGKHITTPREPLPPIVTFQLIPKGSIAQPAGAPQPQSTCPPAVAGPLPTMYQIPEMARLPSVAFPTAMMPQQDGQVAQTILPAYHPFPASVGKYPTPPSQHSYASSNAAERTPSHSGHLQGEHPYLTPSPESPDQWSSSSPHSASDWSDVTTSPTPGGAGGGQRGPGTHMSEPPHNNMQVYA

[6] = biological target: Pro-neuregulin-1, membrane-bound isoform (Homo sapiens) (UniProt Q02297); experiment: NRG1 binders on small-molecule microarrays, primary screen, psychiatric disease protein project, biochemical, small-molecule microarray, fluorescence 635/667 (AID 1075); conditions: NRG1 binding, 635 nm fluorescence, higher = more signal;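 note: score combines 667 nm spot fluorescence with signal to noise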
Chain of Pro-neuregulin-1, membrane-bound isoform (Homo sapiens) (Q02297 whole entry, looked up, the tested form may be a part, canonical isoform): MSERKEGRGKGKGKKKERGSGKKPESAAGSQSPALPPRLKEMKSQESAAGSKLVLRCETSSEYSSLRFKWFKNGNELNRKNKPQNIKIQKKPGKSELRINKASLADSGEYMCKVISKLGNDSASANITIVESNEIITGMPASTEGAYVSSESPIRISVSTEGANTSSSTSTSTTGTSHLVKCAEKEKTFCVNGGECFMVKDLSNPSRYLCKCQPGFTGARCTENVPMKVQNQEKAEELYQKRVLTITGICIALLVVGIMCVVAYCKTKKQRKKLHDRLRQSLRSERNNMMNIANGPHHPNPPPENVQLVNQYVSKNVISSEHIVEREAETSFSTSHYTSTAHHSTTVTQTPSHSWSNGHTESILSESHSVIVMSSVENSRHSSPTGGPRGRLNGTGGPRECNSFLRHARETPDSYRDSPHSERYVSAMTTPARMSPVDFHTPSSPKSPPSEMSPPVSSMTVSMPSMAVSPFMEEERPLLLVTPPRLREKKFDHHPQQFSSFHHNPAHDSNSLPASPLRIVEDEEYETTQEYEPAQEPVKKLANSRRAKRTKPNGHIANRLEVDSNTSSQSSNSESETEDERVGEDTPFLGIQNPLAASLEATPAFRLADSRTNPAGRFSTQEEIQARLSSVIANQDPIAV

[7] = tested on: Neuregulin-1 EGF-like domain; experiment: binders of neuregulin-1 EGF-like domain, primary screen, biochemical, small-molecule microarray, 635 nm fluorescence (AID 1081); conditions: small-molecule microarray binding, higher = more signal;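 note: binding of the protein to compounds printed on small-molecule microarray slides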
[8] = FRG1 promoter luciferase signal modulators, primary screen, FRG1 inhibition for FSHD, cell-based, C2C12 myotubes, firefly/Renilla luciferase, luminescence (AID 1084); conditions: higher = more signal, called active from +8 up or from −8 down
[9] = binders of probe aFST on microarray, primary screen, stem cell growth factor project, biochemical, small-molecule microarray, fluorescence 635/667 (AID 1086); conditions: higher = more signal;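 note: score merges 667 nm fluorescence with signal-to-noise of each printed compound spot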
[10] = binders of probe aHhip on microarray, primary screen, stem cell growth factor project, biochemical, small-molecule microarray, fluorescence 635/667 (AID 1087); conditions: higher = more signal;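 note: score merges spot fluorescence at 667nm with spot signal to noise ratio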

CCN1C(=O)[C@H]2[C@H]3[C@H](O)[C@H](O)CC(=NOCC(C)C)[C@@H]3CC[C@H]2C1=O
composite z-score [1]: -0.596
composite z-score [2]: 0.217
composite z-score [3]: -0.142
composite z-score [4]: 0.361
composite z-score [5]: 1.23
composite z-score [6]: 0.42
composite z-score [7]: 0.336
z-score [8]: 0.0163 (inactive)
composite z-score [9]: 0.124
composite z-score [10]: 0.465

CCOC(=O)[C@H](CC(C)C)NC(=O)CCC1CC(OC(=O)NCCc2ccc(F)cc2)CC2(CCCC(COC(=O)NCCC(C)C)O2)O1 (stereo not given in full)
composite z-score [1]: -0.44
composite z-score [2]: 0.289
composite z-score [3]: -0.083
composite z-score [4]: 0.297
composite z-score [5]: -0.383
composite z-score [6]: 0.797
composite z-score [7]: 0.98
z-score [8]: 1.25 (inactive)
composite z-score [9]: -0.128
composite z-score [10]: 0.0722

CCOC(=O)NN=C1C[C@@H](O)[C@@H](O)[C@@H]2[C@@H]3C(=O)N(c4ccc(F)cc4F)C(=O)[C@@H]3CC[C@@H]12
composite z-score [1]: -0.333
composite z-score [2]: 0.415
composite z-score [3]: -0.0659
composite z-score [4]: 0.281
composite z-score [5]: 0.493
composite z-score [6]: 0.594
composite z-score [7]: -0.0454
z-score [8]: -0.248 (inactive)
composite z-score [9]: 0.627
composite z-score [10]: 0.0139

COc1ccc(COC(=O)NN=C2C[C@@H](O)[C@@H](O)[C@@H]3[C@@H]4C(=O)N(c5cccc(Oc6ccccc6)c5)C(=O)[C@@H]4CC[C@@H]23)cc1
composite z-score [1]: 0.809
composite z-score [2]: -0.107
composite z-score [3]: -0.0363
composite z-score [4]: -0.135
composite z-score [5]: -0.423
composite z-score [6]: -0.0521
composite z-score [7]: -0.265
z-score [8]: 0.331 (inactive)
composite z-score [9]: 0.88
composite z-score [10]: 0.262

CC(C)CCN1CCc2nc(COc3ccccc3)c3c(c2C1)CO[C@@H](C)C3
composite z-score [1]: 0.188
composite z-score [2]: 0.369
composite z-score [3]: -0.0819
composite z-score [4]: 0.0995
composite z-score [5]: -0.0065
composite z-score [6]: 0.385
composite z-score [7]: 0.135
z-score [8]: 0.0476 (inactive)
composite z-score [9]: 0.138
composite z-score [10]: 0.0623

COC(=O)NCC=Cc1nc(CCCO)co1
composite z-score [1]: -0.596
composite z-score [2]: 0.273
composite z-score [3]: -0.0174
composite z-score [4]: 0.525
composite z-score [5]: 0.623
composite z-score [6]: 0.177
composite z-score [7]: 0.414
z-score [8]: -0.435 (inactive)
composite z-score [9]: 0.0512
composite z-score [10]: -0.287

COC(=O)[C@H](C)NC(=O)CCC1CC(OC(=O)NCc2ccc3c(c2)OCO3)CC2(CCCC(COC(=O)NCC(c3ccccc3)c3ccccc3)O2)O1 (stereo not given in full)
composite z-score [1]: -0.686
composite z-score [2]: 0.7
composite z-score [3]: -0.0541
composite z-score [4]: 1.17
composite z-score [5]: 0.994
composite z-score [6]: 0.682
composite z-score [7]: 1.28
z-score [8]: 2.96 (inactive)
composite z-score [9]: 0.132
composite z-score [10]: 0.0201

COC(=O)CC=C[C@@H](C)[C@@H](C=NO[C@@H]1O[C@H](COC(C)=O)[C@@H](OC(C)=O)[C@H](OC(C)=O)[C@H]1OC(C)=O)OC
composite z-score [1]: -0.48
composite z-score [2]: 1.26
composite z-score [3]: 0.0167
composite z-score [4]: -0.41
composite z-score [5]: 1.03
composite z-score [6]: -0.617
composite z-score [7]: -1.05
z-score [8]: 0.572 (inactive)
composite z-score [9]: 0.354
composite z-score [10]: 0.189

CO[C@H]1COC(=O)CC=C[C@H](C)[C@@H](OC)COC(=O)[C@@H](C)COC(=O)CC=C[C@@H]1C
composite z-score [1]: -0.834
composite z-score [2]: 2.17
composite z-score [3]: -0.152
composite z-score [4]: -0.938
composite z-score [5]: -1.22
composite z-score [6]: -0.652
composite z-score [7]: -0.513
z-score [8]: -0.862 (inactive)
composite z-score [9]: 0.0281
composite z-score [10]: 0.106

Cn1c(=O)n2n(c1=O)[C@H]1[C@H](O)[C@@H]3O[C@@H]3C(=NOCc3ccccc3)[C@H]1CC2
composite z-score [1]: -0.266
composite z-score [2]: 0.125
composite z-score [3]: -0.085
composite z-score [4]: -0.0229
composite z-score [5]: 0.0633
composite z-score [6]: -0.257
composite z-score [7]: 0.0977
z-score [8]: -0.928 (inactive)
composite z-score [9]: -0.0977
composite z-score [10]: -0.0088

Cn1c(=O)n2n(c1=O)[C@H]1[C@H](O)[C@@H]3O[C@@H]3C(=O)[C@H]1CC2
composite z-score [1]: -0.439
composite z-score [2]: 0.197
composite z-score [3]: -0.128
composite z-score [4]: 0.355
composite z-score [5]: 0.584
composite z-score [6]: -0.208
composite z-score [7]: 0.712
z-score [8]: 0.101 (inactive)
composite z-score [9]: 0.95
composite z-score [10]: 0.0053

CCOC(=O)[C@H](CC(C)C)NC(=O)CCC1CC(OC(=O)NCCc2ccc(F)cc2)CC2(CCCC(COC(=O)NCC3CCCCC3)O2)O1 (stereo not given in full)
composite z-score [1]: -0.595
composite z-score [2]: 0.101
composite z-score [3]: -0.0652
composite z-score [4]: 0.817
composite z-score [5]: 0.482
composite z-score [6]: 0.301
composite z-score [7]: 1.1
z-score [8]: 0.605 (inactive)
composite z-score [9]: -0.0627
composite z-score [10]: -0.19

CCCNC(=O)OC[C@H]1O[C@H](CCON=Cc2ccc(C(=O)N3[C@H](c4ccc(C)cc4)[C@@H](C)CC[C@H]3C(=O)OC)cc2)C=C[C@@H]1Oc1ccc(OC)cc1
composite z-score [1]: -0.52
composite z-score [2]: 0.304
composite z-score [3]: -0.173
composite z-score [4]: 0.335
composite z-score [5]: 0.458
composite z-score [6]: 0.448
composite z-score [7]: 0.51
z-score [8]: 0.868 (inactive)
composite z-score [9]: 0.598
composite z-score [10]: -0.102
